Data as given in PubChem BioAssay (EPA / NIEHS).
Active and inactive are the calls of the source. How the source made its calls: active means hit-call score of the fitted dose curve at least 0.9, where 1 is the maximum; inactive means score below 0.9.

The compounds below were run on Forkhead box O3 (FOXO3), FOXO3 (gene 2309) (assay: LTEA_HepaRG_FOXO3: Life Technologies and Expression Analysis (LTEA) Assay for Forkhead box O3 (FOXO3) using HepaRG (AID 2283459)). Conditions: mRNA level, 48 h; actives raise or lower the signal.
Method: LTEA_HepaRG is a cell based, multiplexed-readout assay that uses HepaRG, a human liver cell line, with measurements taken at 48 hours after chemical dosing on a 96-well plate.LTEA_HepaRG_FOXO3 is one of 102 assay component(s) measured in the LTEA HepaRG cell culture assay. It is a marker of Cell proliferation, survival, death.Data from the assay component LTEA_HepaRG_FOXO3 was analyzed into 1 endpoint. This assay endpoint, LTEA_HepaRG_FOXO3, was analyzed with bidirectional fitting relative to DMSO as the negative control and baseline of activity. Using a type of inducible reporter, measures of mRNA induction for gain or loss-of-signal activity can be used to understand regulation of transcription factor activity. To generalize the intended target to other relatable targets, this assay endpoint is annotated to the dna binding intended target family, where the subfamily is forkhead box protein.
A total of 1060 chemcials from the ToxCast library were tested in eight-point concentration-response experiments. Cell culture and cytotoxicity assays were conducted at Thermo Fisher Scientific's Custom Services facility (Madison, WI). A single lot of human HepaRG cells (Thermo Fisher Scientific, Frederick, MD) was used for the cell culture experiments. 96-well format collagen type I coated plates of human HepaRG cells were prepared using established methods. Briefly, cryopreserved HepaRG cells were thawed, plated at a density of approximately 100,000 cells/well in HepaRG Thaw, Plate, and General Purpose media (HPRG770, Thermo Fisher Scientific), and incubated for 48 hours. 0.5% DMSO was selected as vehicle control to balance the requisite need of DMSO in HepaRG cultures to maintain differentiation (for example, baseline metabolism, proportions of hepatocytes vs. cholangiocytes), while enabling further hepatic receptor pathway activation (for example, PXR and CAR) in response to chemical exposure. 48 hours after plating, the culture medium was replaced with HepaRG Serum-Free Incudtion Media. Cells were exposed to each test chemical in duplicate and maintained in CO2 incubators for another 48 hours. Chemical plates were thawed to room temperature and 200x concentrations of treatment groups were prepared. 8-point conentration-reponse curves were made with the highest exposure at 100 uM, followed by half-log dilutions, all in 0.5% DMSO. Each test plate contained variouse controls, induction positive controls (1mM phenobarbital), cytotoxicity positive controls ([…] aflatoxin B1), vehicle controls (0.5% DMSO), and total lysis controls (0.5% DMSO). Cell morphology images were taken using an Essen IncuCyte FLR automated microscope, with six 96-well plates imaged in about 24 minutes. Images were captured and exported and JPEG files. Spent culture media was transfered to black-well plates for the LDH assay, and remaining media was sorted at -80 C for later use. Cells were treated with RLT buffer and frozen until shipped for gene expression analysis. Total RNA was isolated from the cell suspension in 75 uL of Buffer RLT (Qiagen, Germantown, MD 20874) by Quintiles/Expression Analysis (Durham, NC) using a custom isolation procedure. Total RNA from each plate well was transferred to a preamplification plate. Fluidigm's 96.96 Dynamic ArrayTM (Fluidigm, Amsterdam, the Netherlands) technology was used for gene expression analyses by quantitative reverse transcription polymerase chain reaction (qRT-PCR, performed by Quintiles/Expression Analysis, Durham, NC)89. Standard TaqManTM Assays (Applied Biosystems/ThermoFisher Scientific, Foster City, CA) were used to assess the expression of 93 genes selected based on their selectivity and sensitivity to important hepatic receptors known to be modulated by environmental chemicals; importance in human hepatocyte functionality; and hepatotoxicity. […]
In the case of `O=C(CCCN1CCC(O)(c2ccc(Cl)cc2)CC1)c1ccc(F)cc1`, the outcome is reported as “inactive”.
For `CCC(C)c1ccccc1O` (stereo unspecified), the outcome was “inactive”.
With `O=C1NS(=O)(=O)c2ccccc21` the outcome was “inactive”.
With `CCCCCCCCCCCCCCC` the outcome was “inactive”.
In the case of `OCC(CO)(CBr)CBr`, the outcome is reported as “inactive”.
With `CCCCC=O` the outcome was “inactive”.
For `CN(C)CCOC(c1ccccc1)c1ccccc1`, the outcome was “inactive”.
In the case of `N=C(N)c1ccc(OCCCCCOc2ccc(C(=N)N)cc2)cc1`, the outcome is reported as “inactive”.
With `CC(=O)Nc1ccc(O)cc1` the outcome was “inactive”.
For `CS(=O)(=O)c1ccc([C@@H](CC2CCCC2)C(=O)Nc2cnccn2)cc1Cl`, the outcome was “inactive”.
With `O=C(c1ccccc1)c1ccccc1` the outcome was “inactive”.
For `CCCCC(CC)C(=O)O` (stereo unspecified), the outcome was “inactive”.
In the case of `CCCCCCCCCCCCOS(=O)(=O)O`, the outcome is reported as “inactive”.
For `Cc1[nH]nc2c1N=C(c1ccccc1Cl)c1cc([N+](=O)[O-])ccc1N2`, the AC50 was 12.6 µM (active).
With `CCCCc1oc2ccccc2c1C(=O)c1cc(I)c(OCCN(CC)CC)c(I)c1` the outcome was “inactive”.
For `CN(Cc1cnc2nc(N)nc(N)c2n1)c1ccc(C(=O)N[C@@H](CCC(=O)O)C(=O)O)cc1`, the outcome was “inactive”.
